Rows were chosen to be rich in hits. Some 0.92% of all compounds tested hit in one or more screens of this group.
BLM inh = qHTS Assay for Inhibitors of Bloom's syndrome helicase (BLM) | 350,000 tested, 0.2% active | recombinant BLM DNA unwinding, fluorescence dequenching | RecQ-like DNA helicase BLM (Homo sapiens), P54132 | AID 2528, 2010 | Potency, µM (highest dose often 56.1 µM), for inactives: top-dose activity change, negative = inhibition, hits mostly inhibitors;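 also: plate controls were vehicle for no effect and no enzyme for full effect; nearly all actives have a fitted effect of over 35% in size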
TDP1 block = qHTS Assay for Inhibitors of Tyrosyl-DNA Phosphodiesterase (TDP1); AID 485290, 2010; 350,000 tested, 0.28% active; recombinant TDP1, AlphaScreen DNA substrate cleavage; Tyrosyl-DNA phosphodiesterase 1 (Homo sapiens), Q9NUW8; Potency, µM (series often up to 130 µM), for the others: top-dose activity change, negative = inhibition, most hits filed as inhibitors; also: nearly all actives have a fitted effect of over 40% in size
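Enzyme-compound mixtures sat 15 min at room temperature, followed by a 5 min reaction with 15 nM final substrate and 10 min with AlphaScreen beads. Recombinant human Tdp1 was used at 1 nM final.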
APE1 inh-1 = qHTS Assay for Inhibitors of the Human Apurinic/apyrimidinic Endonuclease 1 (APE1); DNA repair nuclease/redox regulator APEX1 (Homo sapiens), P27695; recombinant APE1, TAMRA/BHQ-2 abasic DNA cleavage fluorescence; Potency, µM (highest dose often 65.8 µM), for the others: at the top dose activity change, negative = inhibition, usual class: inhibitors; 350,000 tested, 0.35% active; AID 2517, 2012;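 also: plate controls were vehicle for no effect and reference inhibitor for full effect; nearly all actives have a fitted effect of over 55% in size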
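APE1 at 0.75 nM preincubated 15 min at room temperature with compound. Reaction then started with 50 nM double-stranded THF-abasic substrate labelled with TAMRA/BHQ-2, and 525/598 nm fluorescence read kinetically. Activity taken as third-minus-first read difference, normalized to DMSO and NSC13755 controls.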
FEN1 inh = qHTS Assay for the Inhibitors of Human Flap endonuclease 1 (FEN1); P39748; Recombinant FEN1 flap cleavage, fluorescence, 15 min; Potency, µM (series often up to 114 µM), inactives show at the highest dose activity change, negative = inhibition, hits mostly inhibitors; 390,000 tested, 0.35% active; also: nearly all actives have a fitted effect of over 65% in size
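Concentration–response screening of FEN1 (10 nM): 15 min compound preincubation at room temperature, reaction started with 50 nM substrate and read at 0 and 15 min. Corrected, normalized data were fitted by a four-parameter Hill equation.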
RECQ1 helicase = qHTS Assay for Inhibitors of RecQ-Like Dna Helicase 1 (RECQ1); AID 2549, 2010; 240,000 tested, 0.54% active; RECQ1 DNA unwinding, red fluorescence kinetic read; Potency, µM (series often up to 57.3 µM), for inactives: at the top dose activity, negative = inhibition, actives largely listed as inhibitors; ATP-dependent DNA helicase Q1 (Homo sapiens), P46063;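 also: plate controls were vehicle for no effect and no enzyme for full effect; nearly all actives have a fitted effect of over 30% in size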
Target sequence (P46063 whole entry, looked up): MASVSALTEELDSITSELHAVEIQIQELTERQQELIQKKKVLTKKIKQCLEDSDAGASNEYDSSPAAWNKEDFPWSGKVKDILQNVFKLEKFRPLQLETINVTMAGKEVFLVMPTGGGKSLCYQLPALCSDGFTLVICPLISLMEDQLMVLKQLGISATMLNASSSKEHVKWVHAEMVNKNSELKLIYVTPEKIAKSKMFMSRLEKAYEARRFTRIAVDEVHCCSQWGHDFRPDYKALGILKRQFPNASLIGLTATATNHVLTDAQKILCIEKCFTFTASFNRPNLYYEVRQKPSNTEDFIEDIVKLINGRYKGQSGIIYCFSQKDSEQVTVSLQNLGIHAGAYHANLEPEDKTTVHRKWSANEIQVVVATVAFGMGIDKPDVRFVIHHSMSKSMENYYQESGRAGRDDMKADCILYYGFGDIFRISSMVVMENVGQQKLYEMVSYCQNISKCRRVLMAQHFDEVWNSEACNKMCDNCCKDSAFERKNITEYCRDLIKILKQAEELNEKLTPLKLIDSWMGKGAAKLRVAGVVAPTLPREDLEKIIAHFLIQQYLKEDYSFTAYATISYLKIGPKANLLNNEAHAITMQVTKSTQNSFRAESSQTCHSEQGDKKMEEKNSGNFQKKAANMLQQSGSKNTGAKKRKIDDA
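RECQ1T1 50 nM; forked duplex (20 bp + 30-nt ss tails) 200 nM, ATP 2 mM final; pH 8.0, 2 mM MgCl2, 2.5 ug/ml poly(dI-dC); 15 min compound preincubation; discontinuous kinetic read over 2 h at RT.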
DNA dye displace = Counterscreen for APE1 Inhibitors: Fluorescent Dye Displacement Assay; shares compounds with APE1 inh-1; DNA fluorescent dye displacement counterscreen, fluorescence; Potency, µM (highest dose often 28.5 µM), for the others: at the highest dose activity change, negative = inhibition, most hits filed as inhibitors; 480 tested, 7% active;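 also: loss of thiazole orange fluorescence as the dye is displaced from duplex DNA; 0% = ThO with dsDNA and no compound and -100% = ThO without dsDNA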
Endo IV inh = Counterscreen for APE1 Inhibitors: qHTS Assay for Inhibitors of Endonuclease IV | shares compounds with APE1 inh-1 | E. coli Endo IV, fluorogenic AP-site DNA cleavage | Potency, µM (top dose mostly 27.1 µM), for inactives: at the highest dose activity change, negative = inhibition, hits mostly inhibitors | 560 tested, 4% active | AID 2565, 2010;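 also: plate controls were uninhibited enzyme wells for no effect and no enzyme buffer wells for full effect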
APE1 inh-2 = Confirmation qHTS Assay for Inhibitors of the Human Apurinic/apyrimidinic Endonuclease 1 (APE1) | shares compounds with APE1 inh-1 | purified APE1, fluorogenic abasic-site DNA cleavage | Potency, µM (doses to about 57.1 µM), inactives show at the highest dose activity change, negative = inhibition, actives largely listed as inhibitors | 750 tested, 44% active | AID 2572, 2010; also: nearly all actives have a fitted effect of over 30% in size
APE1 FP inh = qHTS FP-Based Assay for Inhibitors of the Human Apurinic/apyrimidinic Endonuclease 1 (APE1) | shares compounds with APE1 inh-1 | APE1 binding to TAMRA-labelled double-stranded DNA, fluorescence polarization displacement | Potency, µM (titrated, usually from 28.5 µM), without a hit: at the top dose activity, negative = inhibition, usual class: inhibitors | 480 tested, 7% active | AID 2573, 2010
An asterisk follows results filed as active; i = inactive; ? = inconclusive; / = no result shown; [ ] = dose if it differs, or a comment. Calls follow the shape of the dose curve; as a rule, active = well fitted curve in the direction sought with a large enough effect; inconclusive = small, poorly fitted or top-dose-only effect, or another doubt; inactive = no such curve, though single readings can be large; an effect the other way counts as inactive or inconclusive. Unless noted, % is scaled to controls: 0 for no effect and ±100 for the full control effect; potency is read from the fitted curve at half-maximal effect.

SMILES	BLM inh	TDP1 block	APE1 inh-1	FEN1 inh	RECQ1 helicase	DNA dye displace	Endo IV inh	APE1 inh-2	APE1 FP inh
C=C1C=CS(=O)(=O)N(Cc2ccccc2)C1	-4.7%	1.5%	-3.5%	-7.2%	i	/	/	/	/
CC(=O)NNC(=O)N1Cc2ccccc2Oc2ccc(Cl)cc21	-0.6%	0.1%	2.1%	-20.9%	-6.7%	/	-9.2%[57.1 µM]	-37.7%	/
O=c1[nH]c2ccc(S(=O)(=O)N3CCN(S(=O)(=O)c4ccc5c(c4)OCCO5)CC3)cc2[nH]c1=O	/	50.1µM*	/	/	/	/	/	/	/
O=CN/C=C/c1cc(O)ccc1O	-27.0%	7.94µM*	10µM*	17.8µM*	-25.4%	/	/	/	/
CC(C)(C)n1ncc2c(=O)n(Cc3cccc(OC(F)(F)F)c3)cnc21	/	/	-4.0%	-0.8%	/	/	/	/	/
N#Cc1c(-c2cccs2)nc(SCc2ccc(Cl)cc2)[nH]c1=O	28.2µM*	-9.0%	-14.9%	-23.6%	20.1%	/	/	/	/
COn1c(=O)c(=O)n(O)c2ccccc21	0.0%	-1.0%	-0.1%	-18.1%	-12.5%	/	/	/	/
O=C(NCc1ccco1)c1cccc2c1C(=O)c1ccc(/C=C/c3ccccc3)cc1S2(=O)=O	/	31.6µM*	?	?	/	/	/	/	/
CCN1C(=O)[C@@H]2[C@H]3C(=CC[C@@H]2C1=O)C1(OCCCO1)[C@H]1O[C@@H]1[C@H]3O	-9.3%[12.4 µM]	-4.8%[21 µM]	-6.9%[12.4 µM]	/	-12.9%[11.5 µM]	/	/	/	/
COc1ccc2c(c1)c(=O)oc1cc(OCC(=O)N3CCC(C)CC3)ccc12	-28.2%	/	15.8µM*	?	39.8µM*	-9.0%	-0.2%	5.01µM*	?
O=C(Nc1ccc2nc(-c3ccco3)c(-c3ccco3)nc2c1)N1CCCCCC1	5.62µM*	/	3.55µM*	50.1µM*	5.62µM*	?	?	3.98µM*	12.6µM*
Cc1ccc2[nH]c3ccccc3c(=O)c2c1	-5.4%	/	5.1%	-13.2%	/	/	/	/	/
Cc1cccc(OCC(=O)OC(C)CN2CCCCC2)c1 (configuration not stated)	0.3%	35.5µM*	7.9%	-5.2%	/	/	/	/	/
Cn1nnnc1Sc1ncnc2scc(-c3ccccc3C(F)(F)F)c12	/	8.91µM*	27.8%	-12.6%	/	/	/	/	/
O=C(O)Cc1ccc(NC(=O)C2CC=CCC2C(=O)O)cc1 (configuration not stated)	-2.1%	44.7µM*	20µM*	/	-3.5%	/	/	-36.1%	/
CC(O)CCCCCCC/C=C/C=C/C(N)=O (configuration not stated)	1.6%[12.4 µM]	4.8%[21 µM]	0.5%[12.4 µM]	/	-5.1%[11.5 µM]	/	/	/	/
O=C(OC1Cc2c(O)cc(O)cc2OC1c1cc(O)c(O)c(O)c1-c1c(C2Oc3cc(O)cc(O)c3CC2OC(=O)c2cc(O)c(O)c(O)c2)cc(O)c(O)c1O)c1cc(O)c(O)c(O)c1 (configuration not stated)	7.94µM*	/	0.126µM*	/	4.47µM*	/	28.2µM*	0.316µM*	/
CNC1=C(Cl)C(=O)c2ccncc2C1=O	17.8µM*	0.9%	?	/	-5.4%	/	/	/	/
COc1ccc(C)cc1S(=O)(=O)Nc1ccccc1	-2.3%	-2.0%	-0.6%	-6.1%	-5.0%	/	/	/	/
O=C(Nc1cccc(C(F)(F)F)c1)c1ccc2c(c1)nnn2C1CCCC1	-2.9%	0.0%	/	-2.1%	/	/	/	/	/
O=C1OC(=O)c2c(Cl)c(Cl)c(Cl)c(Cl)c21	/	5.9%	-2.9%	/	-0.8%	/	/	/	/
CC1(OC(=O)c2ccc(Cl)nc2)C(=O)C=C2C=C3CCCN3C=C2C1=O (configuration not stated)	-10.3%[12.4 µM]	8.91µM*	?	?	?	/	/	/	/
O=C(CSc1nc(NS(=O)(=O)c2ccccc2)cc(=O)[nH]1)Nc1ccc(Cl)cc1	?	7.08µM*	-4.1%	-11.3%	-1.2%	/	/	-15.7%	/
CCc1nnc2n1N(C(C)=O)C(c1ccc(C(C)(C)C)cc1)=C(C(C)=O)S2	-15.9%	5.2%	/	-22.8%	/	/	/	/	/
O=C1OC(c2cccs2)=N/C1=C\c1ccc(-c2ccccc2Cl)o1	-12.6%	6.2%	-0.3%	3.9%	-11.7%	/	/	/	/
SMILES	BLM inh	TDP1 block	APE1 inh-1	FEN1 inh	RECQ1 helicase	DNA dye displace	Endo IV inh	APE1 inh-2	APE1 FP inh
C/C=C/OC(=O)NC(c1ccccc1)[C@@]1(C(=O)OC)CCCC1=O (some centres not stated)	-2.3%[12.4 µM]	6.9%[21 µM]	2.9%[12.4 µM]	/	i[11.5 µM]	/	/	/	/
COc1ccc(Cl)c(Cn2cnc3c(cnn3C(C)(C)C)c2=O)c1F	/	/	-3.7%	21.5%	/	/	/	/	/
O=C(COC(=O)CCC1CCCC1)Nc1ccccc1Br	/	79.4µM*	45.0%	6.6%	/	/	/	/	/
COc1ccc(N(CC(=O)N2CCN(c3ccccc3F)CC2)S(=O)(=O)c2c(C)noc2C)cc1	-2.1%	1.6%	16.8%	-7.7%	/	/	/	/	/
COc1cccc(CN2C(=O)C3CCCN3c3ccc(S(=O)(=O)N4CCOCC4)cc32)c1 (configuration not stated)	-3.9%	3.9%	15.1%	/	28.2µM*	/	/	/	/
C=C[C@@H](C1=CC(=O)C(OC)=C(OC)C1=O)c1ccccc1	-2.2%	9.3%	0.8%	/	-11.5%	/	/	/	/
